Shiga toxin inh: Shiga toxin inhibition | 290,000 compounds, 9.2% hits | Vero cells, Shiga toxin protein synthesis inhibition reporter | inhibition, % at 38.7 µM; in the data active = inhibition mostly above about 28%, no sharp cut-off; inactive = mostly below about 43%
LASV entry inh: Lassa virus entry inhibition. Potency, µM (series often up to 37.9 µM), most hits filed as inhibitors. AID 540256. Lassa virus pseudotype entry inhibition, cell reporter. 300,000 compounds, 1.2% hits; calls by dose curve; tested in HEK293 cells; note: nearly all actives have a fitted effect of over 50% in size
MARV entry inh: Marburg virus entry inhibition. AID 540276. Potency, µM (top dose mostly 37.8 µM), hits mostly inhibitors. Marburg virus pseudotyped entry inhibition, cell reporter. 300,000 compounds, 1.8% hits; calls by dose curve; tested in HEK293 cells
Cycloheximide cs: counter-screen for Shiga toxin inhibitors: cycloheximide protein synthesis inhibition; 300,000 compounds, 12% hits; cell reporter, cycloheximide protein synthesis inhibition counterscreen; max response, %; in the data active = max response mostly above about 13%, no sharp cut-off; inactive = mostly below about 14%; note: read at 38.3 µM for the half of the compounds with a filed dose
Large screens that a line does not name were inactive. Sampled rows, rich in hits. Any-hit rate of the full collection: about 12%.

Cc1ccc(Nc2nc(N)c([N+](=O)[O-])c(NCc3ccco3)n2)cc1	Shiga toxin inh 55, MARV entry inh inconclusive, Cycloheximide cs 34
Nc1nc(Nc2ccc(Cl)cc2Cl)nc(C(F)(F)F)n1	Shiga toxin inh 65.4, MARV entry inh inconclusive, Cycloheximide cs 42.6
COc1ccc(S(=O)(=O)N(C)C)cc1NCC(=O)Nc1cccc(C#N)c1	LASV entry inh inconclusive
COc1ccc(CCNc2oc(COc3ccccc3F)nc2C#N)cc1	Cycloheximide cs 15.5
CCCNC(=O)COC(=O)c1cc(-c2ccc(OC)cc2)nc2ccccc12	LASV entry inh inconclusive, MARV entry inh inconclusive, Cycloheximide cs 13
N#Cc1ccc(/C=N/NC(=O)c2cc(-c3cccs3)nc3ccccc23)cc1	LASV entry inh inconclusive, MARV entry inh 6.31µM, Cycloheximide cs 22.2
O=C(CSc1ccc2ccccc2n1)N/N=C/c1ccccc1O	Shiga toxin inh 59.6, Cycloheximide cs 32.0 (no result: LASV entry inh, MARV entry inh)
Cc1ccc(NC(=O)Cn2cc3c(n2)CCC(C)C3)cc1C (stereo unspecified)	none (no result: Shiga toxin inh, Cycloheximide cs)
CC(=O)Nc1cccc(OCC(=O)Nc2sccc2C(N)=O)c1	Shiga toxin inh 69.5, Cycloheximide cs 48.8 (no result: LASV entry inh, MARV entry inh)
Nc1nc2ccc(C(=O)Nc3ccccc3)cc2s1	Shiga toxin inh 168, LASV entry inh inconclusive, MARV entry inh inconclusive, Cycloheximide cs 93
CCCN(N=Nc1cccc([N+](=O)[O-])c1)c1cccc([N+](=O)[O-])c1	MARV entry inh inconclusive
COc1ccc2oc(C(=O)c3ccccc3)c(N)c2c1	Shiga toxin inh 135, LASV entry inh inconclusive, MARV entry inh inconclusive, Cycloheximide cs 65
N/C(=N\OC(=O)/C=C/c1ccccc1Cl)c1ccncc1	Shiga toxin inh 137.4, LASV entry inh inconclusive, MARV entry inh inconclusive, Cycloheximide cs 66.5
COc1cc2c(cc1NC(=S)Nc1cccc(C(F)(F)F)c1)oc1ccccc12	none
Cn1nnc(-c2ccc(OCc3ccccc3F)cc2)n1	Shiga toxin inh 94.1, LASV entry inh inconclusive, MARV entry inh inconclusive, Cycloheximide cs 44.4
O=C(NCCN1CCOCC1)c1cc(-c2cccc(Cl)c2)on1	LASV entry inh inconclusive
CN1[C@@H]2CC[C@H]1CC(O[C@@H](c1ccccc1)c1ccc(Cl)cc1)C2 (stereo partly specified)	MARV entry inh 3.2µM (no result: Shiga toxin inh, LASV entry inh, Cycloheximide cs)
CCOc1ccc(OCC(O)CNC2CCN(Cc3ccccc3)CC2)cc1 (stereo unspecified)	LASV entry inh 6.3µM, MARV entry inh 1.6µM
CC(C)=CC(O)C/C(C)=C/COc1ccc2ccc(=O)oc2c1 (stereo unspecified)	Cycloheximide cs 8.6 (no result: LASV entry inh, MARV entry inh)
O=C1CN(C(=O)COC(=O)CNS(=O)(=O)/C=C/c2ccccc2)c2ccccc2N1	none
COc1ccc(CCNS(=O)(=O)c2ccc(Br)s2)cc1	Shiga toxin inh 38.6, Cycloheximide cs 29.2
Cc1cc(C)n2cc(CSc3ncn[nH]3)nc2n1	none
Cc1nnc(SCC(=O)Nc2nc3c(s2)CC(C)CC3)s1 (stereo unspecified)	Shiga toxin inh 60, Cycloheximide cs 37
CCN1CCN(C(=S)Nc2ccc3nc(N4CCN(C)CC4)cc(C)c3c2)CC1	LASV entry inh 10µM, MARV entry inh inconclusive
CCCCNCCCOc1cccc(Cl)c1Cl	MARV entry inh 14.6µM
Nc1nc(-c2ccc3c(c2)CCO3)cs1	Shiga toxin inh 98, LASV entry inh inconclusive, Cycloheximide cs 38
Nc1c(C(=O)NCCc2ccc(Cl)cc2)sc2ccc(S(=O)(=O)N3CCCCC3)cc12	none (no result: LASV entry inh)
CCOc1ccc(C(=O)Nc2nnc(C3=COCCO3)o2)cc1	Cycloheximide cs 8.4
CCN(c1ccccc1)S(=O)(=O)c1cccc(C(=O)NCc2ccccn2)c1	none (no result: Shiga toxin inh, Cycloheximide cs)
Cc1nc(SCc2ccc(F)cc2)n[nH]1	none
CC(C)CC(=O)NC(=S)Nc1cccc(NC(=O)c2ccccc2)c1	none
O=c1[nH]c(SCc2c(F)cccc2Cl)nc2c1CCCC2	none (no result: Shiga toxin inh, Cycloheximide cs)
CCS(=O)(=O)N1CC(=O)N(c2ccc(Cl)cc2C)C(C)(C(=O)NC2CCCCC2)C1 (stereo unspecified)	none (no result: Shiga toxin inh, MARV entry inh, Cycloheximide cs)
O=C(O)c1cc(NN=C2c3ccccc3-c3ccccc32)ccc1Cl	none
Cc1ccccc1C(=O)OC1OC(=O)C(Cl)=C1N1CCOCC1 (stereo unspecified)	LASV entry inh inconclusive
CCCCn1c(N)c(N(CC(C)C)C(=O)C2=NN(c3cc(C)ccc3C)C(=O)CC2)c(=O)[nH]c1=O	none (no result: Shiga toxin inh, Cycloheximide cs)
COc1cc(CN2CCCCC2)ccc1OCc1ccccc1	Shiga toxin inh 56, MARV entry inh inconclusive, Cycloheximide cs 32
COc1cccc([C@@H]2Oc3ccc(OC)cc3C[C@@H]2OC(=O)N[C@H]2CCCc3ccccc32)c1	none (no result: Shiga toxin inh, LASV entry inh, Cycloheximide cs)
O=C(COC(=O)CCc1nc2ccccc2s1)NC(=O)NCc1ccco1	MARV entry inh inconclusive
CCOc1ccc(NC(=O)c2ccc3nccnc3c2)cc1	Cycloheximide cs 52
CN(c1ccc(OCC(=O)N2CCCCC2)cc1)S(=O)(=O)c1cccs1	LASV entry inh inconclusive
COc1cccc(N2CCN(C(=O)CC(C)(C)CC3=NS(=O)(=O)c4ccccc4N3)CC2)c1	LASV entry inh inconclusive
Cc1csc(NC(=O)CSC2=NCCS2)n1	Cycloheximide cs 37
Cc1cc([N+](=O)[O-])ccc1-c1ccc(/C=N/NC(=O)c2ccc(Br)o2)o1	none (no result: LASV entry inh, MARV entry inh)
S=C(Nc1cccc(Cl)c1Cl)N1CCCC1	none
COc1ccc([C@@H](C)NC(=O)c2ccc3oc(C(C)C)nc3c2)cc1	Shiga toxin inh 73.9, Cycloheximide cs 50.0 (no result: LASV entry inh, MARV entry inh)
Cc1ccc(NC(=O)CSc2nnc(-c3cccs3)o2)cc1S(=O)(=O)N(C)C	Shiga toxin inh 117, Cycloheximide cs 27 (no result: LASV entry inh, MARV entry inh)
c1cc2c(cc1-c1csc(NNC3=NCCCCC3)n1)OCCO2	Shiga toxin inh 55, LASV entry inh inconclusive, MARV entry inh inconclusive, Cycloheximide cs 37
N/C(Cc1ccc(Cl)cc1)=N\OC(=O)c1ccccc1	LASV entry inh inconclusive, MARV entry inh 13µM, Cycloheximide cs 24
Cc1ccc(NC(=O)C(=O)NCc2ccc(Cl)cc2)cc1	none (no result: Shiga toxin inh, MARV entry inh, Cycloheximide cs)
CN1CCN(C=NC2=NN(c3cccc(C(F)(F)F)c3)CC2)CC1	LASV entry inh inconclusive, Cycloheximide cs 21
CCOc1ccc(C(=O)NC(C)CCc2ccccc2)cc1 (stereo unspecified)	Shiga toxin inh 28.9, Cycloheximide cs 28.5 (no result: LASV entry inh, MARV entry inh)
CCOC(=O)c1cccc(NC(=O)c2cnn(-c3ccccc3)c2-n2cccc2)c1	MARV entry inh inconclusive (no result: Shiga toxin inh, Cycloheximide cs)
O=C(CN1C(=O)c2ccccc2S1(=O)=O)c1ccccc1	LASV entry inh 4µM, MARV entry inh inconclusive
COc1ccc(C(=O)Nc2nnc(C3=COCCO3)o2)cc1	LASV entry inh inconclusive, MARV entry inh inconclusive
COCCn1c(SCC(=O)N2CCCC2)nnc1-c1ccco1	none
COc1cc(CNc2ccc(NC(C)=O)cc2)ccc1OCc1ccccc1C	Shiga toxin inh 87, Cycloheximide cs 46 (no result: LASV entry inh, MARV entry inh)
CC1=NN(C(N)=S)C(=O)C1N=Nc1ccc(Cl)cc1Cl (stereo unspecified)	Shiga toxin inh 77, Cycloheximide cs 25 (no result: LASV entry inh, MARV entry inh)
